Columns and labels:
Assay in all cases: PBM binding z-score (relative to random genomic background probes); higher = stronger binding; sequences stand for … in GC…GCGATTGACAGCGTAGAATGAAGG
[1] = test system: RARb homodimer (NR concentration 270 nM)
Summary of the method: (§1)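 For binding z-scores, the reference was random background probes on custom Agilent 4×180K protein-binding microarrays. These arrays were incubated 1 h with ligand-free nuclear receptor dimers in PBS pH 7.4, 2% milk, 0.02% Triton X-100, 1 mM DTT, 0.2 mg/mL BSA and 0.4 mg/ml salmon testes DNA. Fluorescence was scanned after antibody detection of each partner (one per run) and regression-normalized.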

[2] = test system: RARg:RXRa (NR concentration 270 nM, RXRa partner concentration 90 nM)
Summary of the method: as §1

[3] = test system: RARg homodimer (NR concentration 270 nM)
Summary of the method: as §1

[4] = test system: RXRa DBDmut IVT, anti-RXR (DBD mutation: RXRa K156A/R161A, NR concentration 90 nM)
Summary of the method: as §1

[5] = test system: RXRa homodimer (NR concentration 180 nM)
Summary of the method: as §1

[6] = test system: THRa:RXRa (NR concentration 90 nM, RXRa partner concentration 90 nM)
Summary of the method: as §1

[7] = test system: THRa homodimer (NR concentration 90 nM)
Summary of the method: as §1

[8] = test system: VDR homodimer (NR concentration 270 nM)
Summary of the method: as §1

Sequence | PBM binding z-score [1] | PBM binding z-score [2] | PBM binding z-score [3] | PBM binding z-score [4] | PBM binding z-score [5] | PBM binding z-score [6] | PBM binding z-score [7] | PBM binding z-score [8]
CCGACTGGGGCATACGGTTACCATAAGCCAGCCC | 0.117 | 0.0936 | 0.374 | -0.766 | 0.369 | -0.473 | -0.389 | -0.653
ACTATTAGTTGAGACGAGGGCAACCGGTAGGTTG | 1.42 | 0.949 | 0.676 | 0.457 | 0.675 | 2.69 | 0.339 | 1.07
TGTCACAGTTCAAAGGTAACGTAAGTATCCACAC | 1.81 | 3.57 | 2.54 | 2.93 | 4.82 | 2.74 | -0.0814 | 2.33
TCTCGGAGGACACGAAAGGTCAGACCTCGACATC | 4.65 | 4.84 | 5.27 | 1.39 | 4.1 | 3.73 | 1.55 | 1.14
CAAACTAGGTCAGAGGTCAAAGTCGAGCCAACCA | 5.04 | 7.59 | 6.79 | 2.96 | 9.16 | 4.3 | 2.24 | 4.21
TATAGTTGGTCACGGAGGTCACACACGACGGGTA | 4.58 | 4.81 | 4.72 | -0.131 | 5.16 | 3.9 | 2.69 | 2.85
CCTAATTGGTCAGGAGGTCACACACCGGATATGA | 4.46 | 4.97 | 4.47 | 1.33 | 4.88 | 3.69 | 2.45 | 2.62
CGAAATAGGTCAAGGACAGTGAATCTCCGCACGC | 3.69 | 5.2 | 6.01 | 1.55 | 4.67 | 3.1 | 1.7 | 0.593
CAAACTAGGTCACCCGAAGGTCAAAGTCCGCATG | 5.43 | 7.91 | 6.9 | 2.35 | 6.29 | 4.45 | 3.04 | 4.18
CCTACTGGGCCACGAAAGGTCATGGATTCAGTGA | 4.94 | 5.28 | 4.71 | -0.0305 | 6.03 | 3.97 | 1.17 | 1.35
GCAGACAGGTGAAACGCAGGTTACTCAGGGTGGC | 0.785 | 2.09 | 0.458 | -0.376 | 1.07 | 1.88 | -0.27 | -0.446
GATACAGGGCCAAGGCCAGAGTACGCGTATTGAT | 0.738 | 0.109 | 0.599 | -0.254 | 0.197 | -0.171 | -0.281 | -0.147
TAGCCTAGGTCATGCGGGCCAGAATAGTGTCGGC | 2.94 | 4.18 | 4.34 | 0.571 | 3.18 | 3.03 | 0.922 | 0.435
CCCAGTAGGTTATGGGGCATTCAGGCAACGGTGA | 0.987 | 0.653 | 0.48 | -1.2 | 0.869 | 0.512 | -0.000965 | 0.0729
CCTACTGGGCCATTTAGAGGTCATTGATCATATG | 3.87 | 4.06 | 2.72 | 1.45 | 3.21 | 3.31 | 1.7 | 3.36
ACAATGAGGTTACCAAAGATCAGGGAAACGCTTG | 1.14 | 2.27 | 2.07 | 1.4 | 2.9 | 2.77 | 1.14 | 0.706
ACTAGCAGGCCAAGGGTCACTCCAGATTAGTCCG | 3.65 | 3.77 | 3.48 | 0.274 | 3.74 | 2.55 | 0.269 | 1
ATATCTAGGTTATCGGGTCATTCAGTTTGCGCAT | 3.52 | 3.54 | 2.81 | 1.81 | 3.51 | 3.67 | 3.5 | 4.19
GCGACTGGGGCATGAGCAGGTTACCATAACTTAA | 0.894 | 0.84 | 0.396 | -0.489 | 0.385 | 0.664 | -0.144 | -0.116
GAAACAGGGTCAGCTAGAGGCCAGAGTATGGAAA | 3.26 | 6.78 | 4.43 | 1.52 | 4.28 | 3.13 | 0.117 | 0.821
TATACAGGGTCAAAGGACAGAGTACGAATGTCGA | 3.47 | 5.29 | 5.03 | 3.17 | 6.26 | 3.7 | 1.21 | 2.76
CGCCCAAGGTCATAGGAGGTCAGTGAAGACAGAT | 5.6 | 6.7 | 7.14 | 3.41 | 6.07 | 5.34 | 3.1 | 3.97
AGAACGAGGGCACGCTGAGTTGATAGGAGAGTAG | 1.22 | 1.93 | 1.99 | 1.77 | 1.35 | 1.82 | 0.0402 | 1.76
AGAACGAGGTTAAGATCAGGGAAACAGAATACAT | 1.12 | 2.15 | 1.62 | 1.03 | 2.45 | 2.36 | 0.55 | 0.771
GCTAGTTAGTCAGTAAAAGGTCACACACCGGTCG | 5.02 | 4.93 | 4.43 | 0.44 | 5.22 | 3.49 | 1.36 | 1.62
TTACCAATGTGAAAGGTCGTTGATGCACGCCTTG | 1.76 | 1.76 | 0.967 | 0.906 | 3.08 | 1.44 | 0.0994 | 1.66
GCTATCAGTTGAAAGGGCAACCGAATGATTCTCG | 1.81 | 1.22 | 1.28 | 0.45 | 1.26 | 0.693 | -0.411 | -0.03
CCTGCTAGGTCATGGGCAGCTAATCTACAGTATG | 2.79 | 4.04 | 4.39 | 1.05 | 2.83 | 2.89 | 0.639 | -0.0786
